Laboratory results taken from PubChem BioAssay AID1851 (National Center for Advancing Translational Sciences (NCATS), 2009).
Among all 16,000 compounds or so, about 4,000 (25%) were called active. Another 26% or so got no clear call; they are omitted. Calls follow the shape of the dose curve; as a rule, active = well fitted curve in the direction sought with a large enough effect; inconclusive = small, poorly fitted or top-dose-only effect, or effect the other way; inactive = no such curve, though single readings can be large or run the other way. Only a sample is shown.

Each compound was assayed against Cytochrome P450 2C9 (Homo sapiens) (UniProt P11712) (assay: Cytochrome panel assay with activity outcomes). Settings: recombinant CYP, pro-luciferin dealkylation, luminescence, p450-cyp2c9; series mostly up to 57.1 µM; activity, negative = inhibition: at the top concentration.
Cytochrome P450 2C9 (Homo sapiens), sequence (P11712 whole entry, looked up): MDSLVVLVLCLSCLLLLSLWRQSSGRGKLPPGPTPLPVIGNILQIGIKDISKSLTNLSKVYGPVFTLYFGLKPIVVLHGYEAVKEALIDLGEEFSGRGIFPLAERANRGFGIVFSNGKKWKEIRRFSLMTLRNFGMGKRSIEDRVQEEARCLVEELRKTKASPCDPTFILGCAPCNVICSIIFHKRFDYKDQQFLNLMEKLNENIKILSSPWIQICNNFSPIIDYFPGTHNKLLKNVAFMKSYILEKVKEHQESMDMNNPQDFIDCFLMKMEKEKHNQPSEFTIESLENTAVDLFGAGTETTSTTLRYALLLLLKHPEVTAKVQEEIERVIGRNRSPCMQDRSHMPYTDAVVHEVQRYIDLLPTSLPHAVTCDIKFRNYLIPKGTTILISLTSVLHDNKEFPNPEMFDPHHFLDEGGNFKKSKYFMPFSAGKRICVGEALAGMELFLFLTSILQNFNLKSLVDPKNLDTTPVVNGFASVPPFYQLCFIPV
% is scaled to controls: 0 for no effect and ±100 for the full control effect.

activity, negative = inhibition, inactive:
Cc1ccccc1-c1cncnc1N1CCN(C)CC1 18.6% [at 2.29 µM]
N#Cc1cccc(-c2cc(NCc3cccs3)ncn2)c1 -9.65% [at 2.29 µM]
COCc1c(C(N)=O)nnn1-c1nonc1N -9.91%
CCNC(=O)NC1(C(=O)Nc2ccc3c(c2)OCCO3)CCCCC1 -22.8%
COCCNC(=O)c1cn(Cc2c(F)cccc2Cl)nn1 -7.08%
N#CCCSC(=S)[C@H]1CCCC1=N -3.69% [at 11.4 µM]
CC[C@@H]1CN2CCc3cc(OC)c(OC)cc3[C@H]2C[C@@H]1C[C@@H]1NCCc2cc(OC)c(OC)cc21 8.9%
COc1cccc(Nc2ncc3ncc(=O)n(C)c3n2)c1 -22.8%
CCC(c1nnnn1CCOC)N1CCN(C(=O)c2ccco2)CC1 (centres undefined) -40.7%
CCCC[C@H]1C[C@@H]1[C@@H]1N(P(=O)(c2ccccc2)c2ccccc2)C[C@@](O)(c2ccccc2)CC12CC2 -27.2%
O=C(/C=C/c1ccc(Cl)cc1)Nc1ccc(N2CCCCC2)cc1 -9.43%
NC(=O)C(=O)O 8.82%
CC(C)n1nnnc1-c1cc(Cl)cc(Cl)c1 -15.1%
Cc1ccc2c(c1)N(CC(=O)NCc1cccs1)C(=O)C(C)O2 (centres undefined) 24.4%
C/C(CC(=O)NCc1ccco1)=N\NC(=O)Cc1ccccc1 -20.5%
c1ccc2[nH]c(NC3=NCCC3)nc2c1 6.69%
COC(=O)Nc1nc2ccc(Sc3ccccc3)cc2[nH]1 4.03% [at 25.6 µM]
Cc1cccc(NC(=S)c2nc3ccccc3s2)c1 -11.2%
CN1CCC(N(C)C(=O)CCc2nc3ccccc3c(=O)[nH]2)CC1 -13.2%
C/C(=N\OC(=O)c1ccccc1)c1cc(-c2ccc(Cl)cc2)no1 8.59%
Cn1c(=O)c2[nH]c(C3CCCC3)nc2n(C)c1=O -12.4%
NC(=O)N[C@H]1NC(=O)NC1=O 5.59% [at 25.6 µM]
COC(=O)C(C)(C(=O)OC)c1ccc([N+](=O)[O-])cn1 -2.26%
C=CCC(C(=O)OC)(C(=O)OC)c1ccc([N+](=O)[O-])cn1 -12.8%
O=C1CCCCC(=O)c2ccccc2N1 -20.6%
COc1ccc(C(=O)NCC(=O)OCc2cccc(Br)c2)cc1 -25%
O=C(CNC(=O)c1ccco1)OCc1c(F)cccc1Cl 24.8%
O=C(O)c1ccc(OCc2ccccc2)c(Cl)c1 -17.5% [at 11.4 µM]
CO[C@@H]1/C=C\CC(=O)N[C@@H](C)C(=O)OC[C@H](NS(=O)(=O)c2ccc(C)cc2)[C@H](C)/C=C\CC(=O)OC[C@H]1C 14.6% [at 11.4 µM]
O=C(Nc1nc2ccccc2n1CCN1CCCCC1)C1CCCCC1 -20.2%
Cc1ccc(NCC(=O)N/N=C\c2ccc([N+](=O)[O-])o2)cc1 -22.6%
COc1cccc(/C=N/NC(=O)c2cc(-c3cccn3C)n[nH]2)c1 10.1%
CCOC(=O)c1nc(N)sc1C(=O)OCC 5.81%
COc1ccc(-n2c(C)nn(C)c2=O)cc1 -0.617%
COc1cccc([C@@H]2Oc3ccc(OC)cc3/C(=N/O[C@@H](C)c3cn([C@H]4COC[C@H]4O)nn3)[C@@H]2O)c1 -15.5% [at 11.4 µM]
CC(C)Nc1cc(C(F)(F)F)nc(-c2ccccn2)n1 -18.4%
CCOC(=O)c1[nH]c(C(=O)O)c(CCN(CC)CC)c1C -0.374%
CCN(CC)C(=O)CSc1nnc(-c2ccco2)n1N -16.2%
CN1CCN(c2ncncc2-c2ccoc2)CC1 17.1% [at 2.29 µM]
COc1cc(/C=C\c2ccc(OC)cc2OC)cc(OC)c1 -27.9%
CC(C)NC(=O)N1CCC2(CC1)CCN(C(=O)c1ccncc1)CC2 -8.98%
Clc1ccc(N2CCCCCC2)nn1 4.61%
CN1CCN(S(=O)(=O)c2cc([N+](=O)[O-])ccc2N2CCCCCC2)CC1 -19.8%
O=[N+]([O-])c1nccn1C[C@H](O)CN1CCCCC1 0.319% [at 11.4 µM]
CN(CC(=O)O/N=C(\N)c1ccccn1)S(=O)(=O)c1ccccc1 26.3%
Cc1cccc(N(CC(=O)N2CCOCC2)S(C)(=O)=O)c1 -0.418%
N/N=C1/CC(=O)NC(=O)N1 28.1% [at 11.4 µM]
COc1ccccc1CNc1ccnc(-c2ccc(N(C)C)cc2)n1 -19.9% [at 2.29 µM]
COc1ccc(C=Nc2c(O)ccc3ccccc23)cc1OC -1.31% [at 11.4 µM]
CCCCn1cnc2c(c(CC#N)nn2-c2ccccc2)c1=N -11.5% [at 11.4 µM]
CC(C)c1cc(C(F)(F)F)nc(NNc2nc(C(C)C)cc(C(F)(F)F)n2)n1 -27.5% [at 11.4 µM]
CCOC(=O)Cc1cc(=O)n2[nH]c(C)c(C#N)c2n1 -6.59%
COc1ccc(NC(=O)N2CCCC3(CCNCC3)C2)cc1 -5.11%
Cc1cccc(CNc2nc(-c3ccccc3CN(C)C)nc3ccccc23)c1 -1.33% [at 2.29 µM]
C[C@@H]1/C=C\CC(=O)OC[C@H](C)C(=O)N[C@@H](Cc2ccccc2)C(=O)OC1 10.4% [at 11.4 µM]
Cc1ccc(-c2cnc(NC(=O)CCC(=O)N3CCCCC3)n2C)cc1 3.26%
CCNc1ncc2nc(C)c(=O)n(CCc3ccccc3)c2n1 -5.9%

AC50, inactive:
N#Cc1ccc(CN2CC3(CCN(C(=O)c4cc(C(F)(F)F)cc(C(F)(F)F)c4)CC3)C2)cc1
COc1ccc(/C=N/NC(=S)NC2CCS(=O)(=O)C2)cc1OC (centres undefined)

AC50, active:
CC(=O)N1CCc2cc(Br)cc(S(=O)(=O)N3CCN(C(=O)c4ccco4)CC3)c21 5.01 µM
Cc1ccc(C)c(Cn2c(C(=O)OC(C)C)cc3c2ccn3C)c1 8.91 µM
CC(NC(=O)c1ccccc1)c1nc2ccccc2n1Cc1ccccc1F (centres undefined) 5.62 µM
C=C(C)C1CC=C(C)/C(=N/NC(=O)c2ccc(NC(=O)c3cccc(C)c3)cc2)C1 (centres undefined) 1.58 µM
CC(Oc1ccc(Cl)cc1)C(=O)/C=C/N(C)C (centres undefined) 12.6 µM
Cc1cccc(N(CC(=O)NCCSCc2ccco2)S(=O)(=O)c2ccccc2)c1 4.47 µM
CCOc1ccc(OCC)c(-c2c(=O)n(OCc3ccccc3C(=O)OC)c3ccccc3[n+]2[O-])c1 14.1 µM
O=C(Cc1csc(Nc2nc(=S)[nH]c3ccccc23)n1)NCc1cccc(Cl)c1 0.0631 µM
O=C(N/N=C/C1C(c2ccccc2)C1(Cl)Cl)c1cccc(Br)c1 (centres undefined) 2 µM
CCOCCCn1cnc2c(c1=O)c1nc3ccccc3nc1n2-c1ccccc1 15.8 µM
CN=c1nc(-c2ccccc2)n(-c2ccccc2)s1 2 µM
COc1ccc(CONS(=O)(=O)c2ccc(NC(C)=O)cc2)cc1Cl 12.6 µM
COCCn1c(=O)c(-c2cccs2)nc2cnc(Oc3ccc(OC)cc3)nc21 5.01 µM
O=C(CCNC(=O)Cn1cnc2ccccc2c1=O)NCC1COc2ccccc2O1 (centres undefined) 10 µM
CCN(C(=O)COc1cc(=O)n(C)c2ccccc12)c1cccc(Cl)c1 7.94 µM
O=C(Oc1ccccc1)N1CCC2(CC1)CN(c1ccncc1)C2 3.16 µM
Cc1ccc(NC(=O)/C(=C\c2ccc3c(c2)OCO3)NC(=O)c2ccco2)cc1 3.55 µM
CCn1c2ccccc2c2cc(NS(=O)(=O)c3ccccc3C)ccc21 0.891 µM
O=C(c1cc(C(F)(F)F)cc(C(F)(F)F)c1)N1CCC2(CC1)CN(c1ccncc1)C2 3.98 µM
CCOC(=O)CSc1cc(CS(=O)c2ccc(Cl)cc2)nc(-c2ccccc2)n1 (centres undefined) 1.26 µM
CC(C)c1nnc(NC(=O)c2sc3ccccc3c2Cl)s1 12.6 µM
COC(=O)c1c(NC(=O)C(C)(C)C)sc2c1C(C(=O)OC)CC2 (centres undefined) 20 µM
CCOc1ccc(NC2=NCC(=O)N2Cc2cccs2)cc1 17.8 µM
O=C(c1ccccc1)c1ccc(OCCn2cnc3ccccc3c2=O)cc1 2.82 µM
CC(C)c1cccc2c([Si](C)(C)C)c3c(nc12)-c1cccc(=O)n1C3 2 µM
O=C(c1cc(Br)ccc1O)c1cc(Br)ccc1O 0.1 µM
Cn1c(-c2sccc2OCc2ccccc2)n[nH]c1=S 11.2 µM
Cc1ccc(-c2noc(CN3CCN(C(c4ccccc4)c4ccccc4)CC3)n2)cc1 5.01 µM
O=C1CC(=Nc2ccccc2)NN1c1ccccc1 2.82 µM
O=C1CC(c2ccc3c(c2)OCO3)Sc2nc3ccccc3n21 (centres undefined) 3.16 µM
Cc1ccc2c(CC(=O)OCc3cc(=O)n4c(n3)sc3ccccc34)coc2c1 7.94 µM
Clc1ccccc1-c1nc(N/N=C/c2cccnc2)c2ccccc2n1 2.24 µM
O=C(c1ccncc1)N1CCC2(CC1)CCN(c1ncccn1)CC2 15.8 µM
COC(=O)C1=C(NC(=O)c2cccc(OC)c2)CCS1 11.2 µM
Cc1ccc(S(=O)(=O)N(CCCN2CCCC2=O)Cc2cc3c(C)ccc(C)c3[nH]c2=O)cc1 3.16 µM
